# According to PubChem BioAssay (NCI):
# This is part of a sample that, as a whole, favours compounds with a hit. Of some 83,000 tested, about 20% had one in any assay.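 Growth was measured after 48 h exposure to one concentration of compound in 96-well plates. Values under 10 count as active.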 Values without a mark were called inactive. Calls of active or inactive are those of the source.
# Columns and labels:
# Assay in all cases: NCI-60 one-dose screen, 48 h (100 = growth as untreated, 0 = no growth, -100 = all killed)
# Settings in all cases: 10 µM unless noted
# DU-145 prostate = tested on: DU-145 prostate
# K-562 leukemia = tested on: K-562 leukemia
# MALME-3M melanoma = tested on: MALME-3M melanoma
# MDA-MB-231 breast = tested on: MDA-MB-231 breast
# RXF 393 renal = tested on: RXF 393 renal
# SF-268 CNS = tested on: SF-268 CNS
# SF-295 CNS = tested on: SF-295 CNS
# SF-539 CNS = tested on: SF-539 CNS
# UACC-257 melanoma = tested on: UACC-257 melanoma
# M14 melanoma = tested on: M14 melanoma
SMILES,growth (DU-145 prostate),growth (K-562 leukemia),growth (MALME-3M melanoma),growth (MDA-MB-231 breast),growth (RXF 393 renal),growth (SF-268 CNS),growth (SF-295 CNS),growth (SF-539 CNS),growth (UACC-257 melanoma),growth (M14 melanoma)
COc1ncc(F)c(OC)n1,110%,100%,103%,115%,105%,104%,97.7%,107%,101%,102%
O=[N+]([O-])c1ccc2nc(N/N=C/c3ccc(O)cc3)sc2c1,60.1%,31.6%,65%,82.9%,103%,64.1%,86.7%,49.5%,66.6%,83%
CCCCC1COc2cccc3c(SCC(=O)N(C)c4cccc5ccccc45)cc[n+]1c23 (stereo not given),105%,88.4%,107%,110%,115%,112%,96.5%,96.7%,101%,82.8%
CCCCCCCCCCCC(=O)[O][Sn]([CH2]CCC)([CH2]CCC)[CH2]CCC,-98.7% (active),-29.9% (active),-96.1% (active),-94.6% (active),-72.4% (active),-83.7% (active),-83.8% (active),-97.7% (active),-96.5% (active),-99.6% (active)
COc1cc2cc(Oc3ccc(NC(=O)Nc4cccc(C(F)(F)F)c4)cc3)c(C)nc2cc1OCCN1CCCCC1,-94.1% (active),-49.7% (active),-88.5% (active),-86.8% (active),-70.6% (active),-78.4% (active),-57.4% (active),-92.4% (active),-68.9% (active),-64.1% (active)
COc1ccc(/C=N\N2CCOCC2)cc1OC1CCCC1,102%,108%,127%,110%,113%,94.8%,98.1%,94.9%,102%,92.7%
COc1cccc(-c2ccc3c(c2)C2CCN(Cc4ccccc4)C3C2)c1 (stereo not given),95.6%,22.7%,62.8%,88.8%,98%,86.9%,81.2%,85.1%,78.7%,72.2%
Cc1nc2cc(Nc3nc(NCCN)nc(Nc4ccc(F)cc4)n3)ccc2n1Cc1ccccc1,82.2%,-36.8% (active),93.5%,60.4%,72%,71.8%,79.8%,96%,90.5%,81.6%
C[C@H]1C(=O)C23CCC1C[C@@]21O[C@@H]2C(C)(C)C=CC(=O)C23COC1=O,104%,104%,110%,118%,108%,104%,110%,111%,98.7%,102%
C[C@]1(CO)C[C@@H](O)C[C@]2(C)[C@@H]1CC[C@@]13C[C@@H]4[C@@H](C[C@H]12)[C@]4(C)C3,111%,101%,94.4%,98%,119%,100%,104%,99.4%,106%,94.8%
O=C1C=CC(=O)N1CCCCCCCCCCN1C(=O)C=CC1=O,80.1%,5.56% (active),70%,104%,76.6%,103%,73.7%,91.1%,76.1%,77.8%
O=c1ccc2ccccc2o1,112%,112%,110%,100%,116%,102%,97.7%,102%,101%,104%
COc1ccc(C2=NOC(CC(=O)N(CCO)CCO)C2)cc1OC1CCCC1 (stereo not given),105%,121%,111%,103%,102%,97%,97.1%,104%,102%,92.2%
